# According to the supplement of paper PMC6763611:
# Tested on: Plasmodium falciparum NF54
# Experiment: growth inhibition relative to untreated control; higher = more inhibition
# Details: 5 µM; minimal medium (MM); 72 h
# In short: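 Growth inhibition was measured by SYBR Green fluorescence, normalised to untreated wells and corrected for background from uninfected erythrocytes. The parasites were P. falciparum NF54 ring stages (1% hematocrit, 1% parasitemia) exposed to single 5 μM or 1 μM doses of test compounds for 72 h at 37 °C, in either minimal RPMI or minimal RPMI containing 2.2 μM folate, 7.3 μM pABA, 7.3 μM pHBA, 111 μM tyrosine, 90 μM phenylalanine and tryptophan.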
row,SMILES,growth inhibition
1,O=C(Nc1nnc(-c2ccc(Cl)s2)o1)c1ccc(Cl)s1,< 0%
2,Cc1ccc(S(=O)(=O)N2CCN(C(=O)c3cc(-c4ccccc4)n[nH]3)CC2)cc1,88.6%
3,COc1ccc(-c2cnc3ccc(N4CCCC4)nn23)cc1OC,82.4%
4,CCC(Sc1nc2ccccc2o1)C(=O)Nc1nnc(C)s1 (stereo not drawn),0.009%
5,CCOc1ccc(OCC(=O)Nc2cc(C)cc(C)c2)cc1,< 0%
6,COC(=O)c1c(NC(=O)c2cc3ccccc3oc2=O)sc2c1CCN(Cc1ccccc1)C2,1.3%
7,CC1COC2(CCN(c3nc(=O)c4cc(C(F)(F)F)cc([N+](=O)[O-])c4s3)CC2)O1 (stereo not drawn),< 0%
8,COc1ccc(-c2cnc3cnc(-c4cccc(OC(C)C)c4)cn23)cc1,8.04%
9,COc1cc(CN2CCC3(C=Cc4ccccc43)CC2)cc2c1OCO2,8.3%
10,O=C(Nc1ccc(N2CCNCC2)nc1)c1oc(-c2ccccc2)nc1C(F)(F)F,89.9%
11,CN1CCN(S(=O)(=O)c2ccc(-c3ccc4c(Nc5ncc(Cl)cn5)ccnc4c3)cc2)CC1,88.6%
12,O=C(COc1cccc(F)c1)Nc1nc(-c2ccccn2)cs1,< 0%
13,O=C(C1CCN(c2nnc(-n3cccc3)s2)CC1)N1CCC(Cc2ccccc2)CC1,8.81%
14,COc1ccc(Cl)cc1NC(=O)CN(C)C(=O)c1cnn(-c2ccccc2)n1,98.3%
15,CC(C)(C)OC(=O)N1CCC(Cn2nc(-c3cnc4ccccc4c3)c3c(N)ncnc32)CC1,52.3%
16,COc1ccc(Cn2cnc3c(-c4ccco4)nc(Cl)nc32)cc1,23.6%
17,Cc1ccc2nc(Cl)c(CNCc3cccs3)cc2c1,< 0%
18,C[C@H]1COc2c(N3CCN(C)CC3)c(F)cc3c(=O)c(C(=O)O)cn1c23,15.8%
19,O=C(NC1CCN(c2ccnc3ccccc23)C1)c1cccc(C(F)(F)F)c1 (stereo not drawn),66.7%

row,SMILES,growth inhibition
1,Cc1ccc2nc(C)c(-c3ccn(Cc4ccccc4)n3)n2c1,< 0%
2,CS(=O)(=O)N1CCC(CCn2nc(Cc3cccc4ccccc34)c3c(N)ncnc32)CC1,< 0%
3,CC(C)(C)n1nc(Cc2ccc(F)c(Cl)c2)c2c(N)ncnc21,1.6%
4,CC(Oc1cccc(Cl)c1)C(=O)Nc1ccc2oc(-c3ccncc3)nc2c1 (stereo not drawn),3.02%
5,Clc1cccc(CO[C@H]2CCc3ccccc3[C@@H]2n2ccnn2)c1,15.4%
6,CCC(Sc1nc2ccccc2o1)C(=O)Nc1nccs1 (stereo not drawn),3.39%
7,CC(C)(C)c1cc(C(=O)N2CCN(c3nccnc3C#N)CC2)n(Cc2ccccc2)n1,92%
8,COc1ccccc1OCCCCn1c(C2CC2)nc2ccccc21,50.7%
9,CNC(=O)c1cc(S(=O)(=O)N2CCN(c3ccccn3)CC2)cs1,90.9%
10,Cc1ccc(-c2nc(CN(Cc3ccccn3)C(C)C)cs2)o1,49.2%
11,O=C(NCCN1CCCC1)c1cc(NCCN2CCOCC2)nc2ccc(Cl)cc12,96.8%
12,Cc1[nH]c2ccccc2c1C(c1cccs1)N1CCN(C)CC1 (stereo not drawn),19.7%
13,COC(=O)c1cccc2oc(-c3cccc(OC)c3NC(=O)c3cc(-c4ccccc4)on3)nc12,< 0%
14,COc1ccc(CCN2CCC(NCc3cccc(N(C)C)c3)CC2)cc1,94.6%
15,Cc1ccccc1CN1CCC(O)(c2ccc(Cl)c(C(F)(F)F)c2)CC1,76.2%
16,COc1cc(Br)cc2cc(C(=O)Nc3cccc(C(F)(F)F)c3)c(=O)oc12,< 0%
17,COc1ccc(-c2nnc3ccc(-c4cccc(C(C)C)c4)cn23)cc1OC,< 0%
18,CN1CCN(c2nccc3nc(-c4ccc(F)c(F)c4)[nH]c23)CC1,91.1%
19,Cc1ncc(-c2ccnc(Nc3ccc(S(C)(=O)=O)cc3)n2)n1C(C)C,45.6%
